Reference: PubChem BioAssay (NCATS)
Unmarked numbers belong to inactive results. Results filed as inconclusive are left out. Active and inactive are the calls of the source. Unless noted, the call rests on the fitted dose curve; in most records, active means well fitted curve in either direction with a large enough effect (not every such curve was filed as active); inconclusive means small, poorly fitted or top-dose-only effect, or another doubt; inactive means flat fitted curve, though single readings scatter.

Columns and labels:
[1] = biological target: Lysosomal acid glucosylceramidase (Homo sapiens) (UniProt P04062); assay: Glucocerebrosidase-p2 (AID 348; in the data active means potency below about 10 µM; further: potency means the concentration at half of the fitted maximal effect); conditions: purified GBA, blue fluorogenic substrate, 40 min
Chain of Lysosomal acid glucosylceramidase (Homo sapiens) (P04062 whole entry, looked up): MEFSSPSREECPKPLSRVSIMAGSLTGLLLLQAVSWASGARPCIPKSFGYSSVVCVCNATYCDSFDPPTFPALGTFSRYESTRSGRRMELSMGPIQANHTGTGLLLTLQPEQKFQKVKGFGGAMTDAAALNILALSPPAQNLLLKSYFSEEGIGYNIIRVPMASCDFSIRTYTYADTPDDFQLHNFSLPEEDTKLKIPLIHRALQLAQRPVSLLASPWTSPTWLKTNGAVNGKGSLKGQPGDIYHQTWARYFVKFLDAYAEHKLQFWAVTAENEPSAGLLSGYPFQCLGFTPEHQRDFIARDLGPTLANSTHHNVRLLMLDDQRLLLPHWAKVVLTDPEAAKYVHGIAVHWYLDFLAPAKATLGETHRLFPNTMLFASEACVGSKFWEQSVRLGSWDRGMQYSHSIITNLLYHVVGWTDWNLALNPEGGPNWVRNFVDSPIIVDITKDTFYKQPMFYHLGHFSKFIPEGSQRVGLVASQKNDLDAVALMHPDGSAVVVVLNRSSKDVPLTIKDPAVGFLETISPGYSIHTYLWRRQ
In short: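 Normal human glucocerebrosidase (0.2 nM) with blue fluorogenic substrate (80 uM final) in citrate/phosphate pH 5.9 with 10mM sodium taurocholate, 0.01% tween-20; 40 min RT, NaOH/glycine stop; fluorescence Ex 365/Em 440; AC50 from a titration from 0.6 nM upwards.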

[2] = AP1 Signaling Pathway (AID 357); conditions: ME-180 AP-1-bla reporter, EGF-induced, beta-lactamase ratio, 5 h; at 7.69 µM (top of the series) unless noted;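 further: ME-180 reporter cells stimulated with EGF at its EC50 level; on the % scale 0 is the no-effect control and ±100 the full control effect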
In short: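 Titration-series screen for positive or negative modulators of EC50 EGF-induced signaling in ME-180 cells carrying an AP-1-driven beta-lactamase reporter. After 5 hours at 37 degrees Celsius, CCF4 460nm/530nm emission ratio gave %Activity; AC50 values derived.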

[3] = NFAT Signaling Pathway (AID 444); conditions: Jurkat NFAT-bla M1, carbachol, beta-lactamase ratio, 5 h; at 7.69 µM (top of the series) unless noted;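 further: carbachol stimulus at about its EC50 of 1 µM final; on the % scale 0 is the no-effect control and ±100 the full control effect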
In short: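 Read-out: CCF4 FRET ratio (460 nm/530 nm) after 1 h RT dye loading, used for %activity and AC50 from titration series. Cells: Jurkat NFAT-β-lactamase/M1 line, treated with compound plus 1 uM carbachol for 5 h, 37 °C.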

[4] = Stat Signaling Pathway (AID 446); conditions: ME-180 SIE beta-lactamase reporter, IL-6 stimulated, 5 h; at 7.69 µM (top of the series) unless noted;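 further: ME-180 cervical cancer cells given 40 pM IL-6 alongside compound; SIE-controlled beta-lactamase reporter measured as 460/530 nm FRET emission ratio; on the % scale 0 is the no-effect control and ±100 the full control effect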
In short: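 FRET read-out (405 nm excitation, 460/530 nm emission) of a beta-lactamase reporter under a STAT-inducible element in ME-180 cervical carcinoma cells. Cells with compound receive 40 pM IL-6 for 5 h. Values are normalised to AC90 stimulation and AC90 JAK-inhibitor controls.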

[5] = biological target: Glucocorticoid receptor (Homo sapiens) (UniProt P04150); assay: GR-EFC Redistribution (AID 451; calls by dose curve; further: potency means the concentration at half of the fitted maximal effect); conditions: CHO-K1 GR-EFC translocation, beta-gal luminescence, 2 h
Chain of Glucocorticoid receptor (Homo sapiens) (P04150 whole entry, looked up, the tested form may be a part): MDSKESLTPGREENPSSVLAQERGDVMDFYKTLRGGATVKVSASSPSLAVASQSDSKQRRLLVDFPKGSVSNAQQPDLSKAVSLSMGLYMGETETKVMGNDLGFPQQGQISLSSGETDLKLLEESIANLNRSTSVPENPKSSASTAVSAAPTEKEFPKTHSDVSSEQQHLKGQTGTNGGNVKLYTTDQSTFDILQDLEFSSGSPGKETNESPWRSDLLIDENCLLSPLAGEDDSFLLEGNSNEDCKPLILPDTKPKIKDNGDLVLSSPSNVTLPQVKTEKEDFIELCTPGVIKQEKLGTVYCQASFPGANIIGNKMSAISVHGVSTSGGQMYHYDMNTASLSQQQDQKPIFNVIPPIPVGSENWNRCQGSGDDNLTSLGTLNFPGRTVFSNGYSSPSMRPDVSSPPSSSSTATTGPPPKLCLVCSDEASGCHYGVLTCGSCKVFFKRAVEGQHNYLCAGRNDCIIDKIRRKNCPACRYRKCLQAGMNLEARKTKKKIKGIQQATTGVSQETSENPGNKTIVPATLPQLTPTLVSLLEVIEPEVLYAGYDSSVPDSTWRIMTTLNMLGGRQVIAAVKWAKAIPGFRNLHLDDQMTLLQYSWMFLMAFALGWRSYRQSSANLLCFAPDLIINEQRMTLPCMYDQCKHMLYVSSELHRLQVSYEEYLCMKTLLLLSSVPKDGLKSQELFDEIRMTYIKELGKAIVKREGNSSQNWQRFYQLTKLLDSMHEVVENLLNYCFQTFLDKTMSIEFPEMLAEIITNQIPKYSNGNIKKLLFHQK
In short: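 Translocation of GR-ED fusion to nuclear EA restores b-gal, read by luminescence after 1 h room-temperature detection. Engineered CHO-K1 biosensor cells, 1,000/well, exposed 2 h at 37 C to titrations up to 46 uM final.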

[6] = biological target: Mitogen-activated protein kinase 10 (Mus musculus) (UniProt Q61831); assay: JNK3 AlphaScreen Assay (AID 530); conditions: JNK3 lysate, c-Jun phosphorylation; series mostly up to 11.4 µM;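 further: kinase came from lysate of stimulated human HepG2 cells; signal reports phosphorylation of biotinylated GST-cJun 1-79 at Ser73 with 10 µM ATP; on the % scale 0 is the no-effect control and ±100 the full control effect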
In short: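 qHTS titrations with 15 min compound pre-incubation before adding ATP (10 uM final). Read-out: AlphaScreen of Ser73-phosphorylated biotin-GST-cJun using HepG2 lysate JNK3 activated by IL-1β and TNFα.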

[7] = biological target: 3',5'-cyclic-AMP phosphodiesterase 4B (Homo sapiens) (UniProt Q07343); assay: qHTS Assay for Inhibitors of PDE-IV (AID 607; active means well fitted activation curve with a large enough effect in the main read-out, with a control signal flat, not every such curve was filed as active; further: % of control where 0% means no effect); conditions: HEK293 ACTOne CNG channel cells, membrane potential fluorescence; series mostly up to 22.9 µM
Chain of 3',5'-cyclic-AMP phosphodiesterase 4B (Homo sapiens) (Q07343 whole entry, looked up): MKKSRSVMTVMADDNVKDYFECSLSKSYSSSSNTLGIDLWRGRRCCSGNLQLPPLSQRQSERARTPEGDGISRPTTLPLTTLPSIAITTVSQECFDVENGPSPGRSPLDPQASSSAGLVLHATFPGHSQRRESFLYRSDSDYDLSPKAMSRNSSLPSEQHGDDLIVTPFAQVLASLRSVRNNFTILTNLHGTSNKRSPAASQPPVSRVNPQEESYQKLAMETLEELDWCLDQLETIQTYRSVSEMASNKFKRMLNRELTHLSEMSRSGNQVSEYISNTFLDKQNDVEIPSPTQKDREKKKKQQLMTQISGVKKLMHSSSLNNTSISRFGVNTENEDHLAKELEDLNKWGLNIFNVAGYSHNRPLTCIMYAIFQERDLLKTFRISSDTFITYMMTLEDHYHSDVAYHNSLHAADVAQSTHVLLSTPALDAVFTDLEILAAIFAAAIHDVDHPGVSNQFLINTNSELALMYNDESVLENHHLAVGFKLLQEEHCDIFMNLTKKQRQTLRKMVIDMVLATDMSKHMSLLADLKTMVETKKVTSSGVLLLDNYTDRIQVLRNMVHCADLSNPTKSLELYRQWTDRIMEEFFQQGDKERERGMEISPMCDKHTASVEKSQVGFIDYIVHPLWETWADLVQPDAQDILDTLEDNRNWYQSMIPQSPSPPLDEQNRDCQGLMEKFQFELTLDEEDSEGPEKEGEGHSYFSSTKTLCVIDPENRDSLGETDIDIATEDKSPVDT
In short: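 Cell-based read-out of cAMP via a modified cyclic nucleotide-gated channel and membrane potential dye (535/590 nm) in HEK293 cells expressing PDE4 endogenously. Compounds tested up to 22.9 uM final; 100 uM RO 20-1724 reference.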

[8] = qHTS Assay for Identification of Small Molecule Agonists for Hypoxia Response Element Signaling Pathway (AID 914; active means well fitted activation curve with a large enough effect in the signal ratio, with a control signal flat, not every such curve was filed as active; the % refers to the signal ratio; further: % of control where 0% means no effect); conditions: ME-180 (cervical carcinoma) HRE-bla reporter, beta-lactamase ratio, CoCl2, 17 h; activation: hits give high values
In short: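 AC50 values come from titration-series %Activity, taken as the 460/530nm ratio of CCF4 fluorescence (excitation 405nm). CellSensor HRE-bla ME-180 cells were treated 17 hours at 37 C with compound plus an EC50 level of CoCl2.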

[9] = biological target: Glucocorticoid receptor (Homo sapiens) (UniProt P04150); assay: GR-GFP Redistribution (AID 450;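 active means compounds whose dose series gives a full or clear partial fitted curve of increased nuclear translocation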; further: potency means the concentration at half of the fitted maximal effect); conditions: U2OS GR-GFP nuclear translocation, laser cytometry, 2 h
[10] = biological target: Cytochrome P450 2C9 (Homo sapiens) (UniProt P11712); assay: qHTS Assay for Inhibitors and Substrates of Cytochrome P450 2C9 (AID 883; active means well fitted curve in the direction sought with a large enough effect; an effect the other way counts as inactive or inconclusive; further: potency means the concentration at half of the fitted maximal effect; nearly all actives have a fitted effect of over 60% in size); conditions: recombinant CYP2C9, luciferin-H luminescence, 60 min; series mostly up to 11.4 µM
Chain of Cytochrome P450 2C9 (Homo sapiens) (P11712 whole entry, looked up): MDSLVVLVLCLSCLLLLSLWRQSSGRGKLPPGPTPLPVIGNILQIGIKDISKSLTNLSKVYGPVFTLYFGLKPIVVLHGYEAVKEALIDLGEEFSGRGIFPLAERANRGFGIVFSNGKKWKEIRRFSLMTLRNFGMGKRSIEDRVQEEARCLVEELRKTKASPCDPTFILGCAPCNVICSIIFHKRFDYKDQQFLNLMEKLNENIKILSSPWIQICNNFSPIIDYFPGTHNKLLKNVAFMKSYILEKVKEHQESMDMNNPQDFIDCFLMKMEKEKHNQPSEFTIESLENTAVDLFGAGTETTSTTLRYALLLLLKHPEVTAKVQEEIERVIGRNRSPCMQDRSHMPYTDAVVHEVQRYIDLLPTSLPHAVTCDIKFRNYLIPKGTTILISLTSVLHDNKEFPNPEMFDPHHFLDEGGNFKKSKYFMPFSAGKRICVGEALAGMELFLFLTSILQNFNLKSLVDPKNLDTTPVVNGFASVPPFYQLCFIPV
In short: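 Inhibition of CYP2C9 is scored as loss of luminescence, with 57uM sulphaphenazole defining 100% inhibition. Substrate Luciferin-H is used at 100uM, equal to its KM; enzyme at 10nM in 25mM KPO4, 60 min at 37C with NADPH regeneration.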

[11] = biological target: Cytochrome P450 3A4 (Homo sapiens) (UniProt P08684); assay: qHTS Assay for Activators of Cytochrome P450 3A4 (AID 885; active means well fitted curve in the direction sought with a large enough effect; an effect the other way counts as inactive or inconclusive; further: nearly all actives have a fitted effect of over 65% in size); conditions: recombinant CYP3A4, Luciferin-PPXE luminescence, 60 min; series mostly up to 11.4 µM
Chain of Cytochrome P450 3A4 (Homo sapiens) (P08684 whole entry, looked up): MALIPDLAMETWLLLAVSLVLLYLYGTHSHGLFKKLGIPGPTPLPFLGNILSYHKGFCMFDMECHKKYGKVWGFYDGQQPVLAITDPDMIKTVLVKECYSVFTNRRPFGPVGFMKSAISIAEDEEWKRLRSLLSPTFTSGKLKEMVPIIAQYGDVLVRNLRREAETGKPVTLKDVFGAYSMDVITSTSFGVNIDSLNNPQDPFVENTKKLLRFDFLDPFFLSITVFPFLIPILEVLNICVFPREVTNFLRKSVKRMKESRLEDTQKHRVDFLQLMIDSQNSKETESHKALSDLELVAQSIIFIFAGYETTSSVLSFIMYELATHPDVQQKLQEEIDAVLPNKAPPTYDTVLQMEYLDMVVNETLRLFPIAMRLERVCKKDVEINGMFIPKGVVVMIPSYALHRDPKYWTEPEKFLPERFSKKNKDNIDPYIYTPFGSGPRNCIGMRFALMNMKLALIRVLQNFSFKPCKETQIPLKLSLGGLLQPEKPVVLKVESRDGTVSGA
In short: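 Luminescent readout of luciferin formed from 25 uM Luciferin-PPXE (KM level) by 20 nM CYP3A4 in 200 mM KPO4, with 60 min NADPH-driven reaction at room temperature after 10 min compound exposure. Ketoconazole (57 uM) defined 100% inhibition.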

Compound | Potency [1] [µM] | activity change, negative = inhibition [2] [%] | activity change, negative = inhibition [3] [%] | activity, negative = inhibition [4] [%] | Potency [5] [µM] | Potency [6] | Potency [7] | activation [8] [%] | Potency [9] [µM] | Potency [10] | Potency [11]
COc1ccc(C(=O)N2CCC3(CC2)CN(c2ccccc2)C3)cc1 | > 11.4 | -16.2 | 5.84 | -21.3 | > 46 | inactive | inactive | – | – | – | –
O=c1cc(N=Nc2ccc(O)cc2)[nH]c(=O)[nH]1 | > 11.4 | -6.46 | -4.22 | 4.24 | > 9.22 | inactive | inactive | -26.3 | – | – | –
O=S(=O)(c1cccc(C(F)(F)F)c1)N1c2ccccc2-n2cccc2[C@H]1c1cccnc1 | > 11.4 | -23.2 | -6.39 | -6.23 | > 9.22 | inactive | inactive | – | – | – | –
Cc1cc2c(SCc3ccccc3Cl)nc(N)nc2nc1C | > 11.4 | -22.2 | 15 | -10.5 | > 9.22 | inactive | inactive | – | – | – | –
NC(=O)NCCS[C@H]1CCCC[C@@H]1O | > 11.4 | 3.84 | 3.5 | – | > 9.22 | inactive | inactive | – | > 46 | – | –
O=C(O)[C@H](/C=C\c1ccccc1)c1ccccc1 | > 11.4 | 0.652 | -12 | – | > 9.22 | inactive | inactive | – | > 46 | – | –
O=C(O)CN(CCN(CC(=O)O)CC(=O)O)CC(=O)O.[Mn] | > 11.4 | -0.063 | 7.91 | 8.71 | – | inactive | inactive | – | – | – | –
COc1ccc(C(=O)N2CCC3(CC2)CCN(c2ccccn2)CC3)cc1 | > 11.4 | -1.45 | -26.9 | -10.1 | > 46 | inactive | inactive | – | – | – | –
CC(C)(C)C1CCC2(CC1)CCN(CCCN1CCOCC1)CC2 | > 11.4 | 11.9 | – | -3.69 | > 9.22 | inactive | – | – | > 46 | – | –
O=[N+]([O-])c1ccc2c(N=Nc3ccc4ccccc4c3O)c(O)cc(S(=O)(=O)O)c2c1 | > 11.4 | -18.5 | -9.87 | – | > 9.22 | – | inactive | – | > 46 | 3.16 µM (active) | inactive
Oc1cc(O)c2c(c1)O[C@H](c1ccc(O)c(O)c1)[C@@H](O)[C@@H]2c1c(O)cc(O)c2c1O[C@@H](c1ccc(O)c(O)c1)[C@H](O)C2 | > 11.4 | 16.5 | – | -2.56 | > 9.22 | inactive | inactive | – | > 46 | – | –
C=C(CC(=O)O)C(=O)O (tested in a mixture with another compound) | > 11.4 | 6.49 | – | -4.69 | > 9.22 | inactive | inactive | – | > 46 | – | –
NC(=O)SCC(=O)Nc1ccc2ncccc2c1 | > 11.4 | 1.01 | 12.1 | – | – | inactive | inactive | – | – | – | –
COc1ccc(NCc2c(O)ccc3ccccc23)cc1 | > 11.4 | -6.4 | – | -5.4 | > 9.22 | inactive | inactive | – | > 46 | – | –
O=C1c2ccccc2C(=O)c2c(NC(=O)c3ccc4c5c(ncnc35)-c3ccccc3C4=O)cccc21 | > 11.4 | 5.12 | – | 0.00925 | > 9.22 | inactive | inactive | – | > 46 | – | –
CNc1ncnc(Sc2nc(N)nc3nc[nH]c23)c1[N+](=O)[O-] | > 11.4 | -9.31 | – | 21.1 | > 9.22 | inactive | inactive | – | > 46 | – | –
CC1(C)CC(=O)C(C(c2cccc(O)c2O)C2C(=O)CC(C)(C)CC2=O)C(=O)C1 | > 11.4 | -0.68 | – | 1.05 | > 9.22 | inactive | inactive | – | > 46 | – | –
C[C@@]12C[C@H](O)[C@@H]3[C@H](CCC4=CC(=O)CC[C@]43C)[C@H]1CC[C@@H]2c1csc(-c2ccccc2)n1 | > 11.4 | -1.5 | – | -6.13 | > 9.22 | inactive | inactive | – | > 46 | – | –
CN(C)CC[C@@H](C(=O)C(C)(C)C)c1ccccn1 | > 11.4 | 2.04 | – | 1.4 | > 9.22 | inactive | inactive | – | > 46 | – | –
O=C1C2=C(Nc3cc([N+](=O)[O-])ccc3N2)O[C@@H]1c1ccc([C@H]2OC3=C(Nc4ccc([N+](=O)[O-])cc4N3)C2=O)cc1 | > 11.4 | -12.2 | 4.88 | – | > 9.22 | inactive | inactive | – | > 46 | – | inactive
